Data published in PubChem BioAssay (NCATS).
Unmarked numbers belong to inactive results. Records with an inconclusive call do not appear. A call without a number means that no potency is given here. The source made the active and inactive calls. Unless noted, calls come from the whole dose curve; as a rule, active = well fitted curve in the direction sought with a large enough effect; inconclusive = small, poorly fitted or top-dose-only effect, or another doubt; inactive = no such curve, though single readings can be large; an effect the other way counts as inactive or inconclusive.

What was measured:
[1] = target: Cytochrome P450 1A2 (Homo sapiens) (UniProt P05177); assay: p450-cyp1a2 (AID 410; calls by dose curve; note: potency is the fitted concentration of half-maximal effect)
Method in brief: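 Luminescent demethylation readout: Luciferin-ME (100uM, equal to Km) turned over by 20nM CYP1A2 for 60 min at room temperature after NADPH regeneration addition, following 10 min compound preincubation. Normalization used 57 uM furafylline as full inhibition.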

[2] = target: Glucocorticoid receptor (Homo sapiens) (UniProt P04150); assay: GR-EFC Redistribution (AID 451; calls by dose curve; note: potency is the fitted concentration of half-maximal effect); conditions: CHO-K1 GR-EFC translocation, beta-gal luminescence, 2 h
Method in brief: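 CHO-K1 cells stably expressing nuclear-localized β-gal enzyme acceptor and GR fused C-terminally to the enzyme donor fragment; ligand-driven nuclear translocation restores β-gal by complementation. Compounds titrated up to 46 uM final, 2 h at 37 °C; luminescence read.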

[3] = target: Mitogen-activated protein kinase 10 (Mus musculus) (UniProt Q61831); assay: JNK3 AlphaScreen Assay (AID 530; active = well fitted curve in either direction with a large enough effect, not every such curve was filed as active;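 note: kinase came from lysate of stimulated human HepG2 cells; signal reports phosphorylation of biotinylated GST-cJun 1-79 at Ser73 with 10 µM ATP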)
Method in brief: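 Phosphorylation of biotinylated GST-cJun(1-79) at Ser73 is measured by AlphaScreen proximity luminescence. Enzyme is JNK3 in HepG2 lysates activated with interleukin-1beta and tumor necrosis factor alpha; ATP is 10 uM final.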

[4] = target: Cytochrome P450 2C9 (Homo sapiens) (UniProt P11712); assay: qHTS Assay for Inhibitors and Substrates of Cytochrome P450 2C9 (AID 883); note: potency is the fitted concentration of half-maximal effect; nearly all actives have a fitted effect of over 60% in size
Method in brief: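 A luminogenic readout tracked human CYP2C9 (10nM) converting deoxyluciferin (100uM, at KM) in 25mM KPO4 during 60 min at 37C with regenerated NADPH. Values normalized to 57uM sulphaphenazole as complete inhibition.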

[5] = target: Cytochrome P450 3A4 (Homo sapiens) (UniProt P08684); assay: qHTS Assay for Inhibitors and Substrates of Cytochrome P450 3A4 (AID 884); note: potency is the fitted concentration of half-maximal effect; nearly all actives have a fitted effect of over 50% in size
Method in brief: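 Luminescent readout of luciferin produced by CYP3A4 (20 nM) dealkylation of Luciferin-PPXE, 25 uM (its KM). NADPH-driven reaction ran 60 min at RT after 10 min compound preincubation; data scaled to 57 uM ketoconazole as 100% inhibition.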

[6] = target: Cytochrome P450 3A4 (Homo sapiens) (UniProt P08684); assay: qHTS Assay for Activators of Cytochrome P450 3A4 (AID 885); note: nearly all actives have a fitted effect of over 65% in size
Method in brief: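 CYP3A4 activity: Luciferin-PPXE O-dealkylation, 25uM substrate, 200mM KPO4, RT throughout. Read-out is luciferase luminescence; higher values reflect activation.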

[7] = target: Cytochrome P450 2C19 (Homo sapiens) (UniProt P33261); assay: qHTS Assay for Inhibitors and Substrates of Cytochrome P450 2C19 (AID 899); note: potency is the fitted concentration of half-maximal effect; nearly all actives have a fitted effect of over 60% in size
Method in brief: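 NADPH-dependent conversion of Luciferin-H EGE (10uM, at KM) by 5nM enzyme in 50mM KPO4, 60 min at 37C following 10 min compound preincubation. Stopped with luciferin detection buffer; luminescence read after 20 min.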

[8] = target: ATP-dependent 6-phosphofructokinase (Trypanosoma brucei brucei) (UniProt O15648); assay: qHTS Assay to Find Inhibitors of T. brucei phosphofructokinase: hit validation (AID 492961);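 note: luminescence reports ADP formed as PFK phosphorylates fructose-6-phosphate with ATP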
Method in brief: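 Percent activity derived from corrected luminescence, normalized between 0x and 1x enzyme controls, then fitted to concentration-response curves. Conditions: 1.25 nM PFK, 0.1 mM ATP, 0.5 mM F6P, 45 min RT.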

[9] = target: Ubiquitin carboxyl-terminal hydrolase 1 (Homo sapiens) (UniProt O94782); assay: Inhibitors of USP1/UAF1: Pilot qHTS (AID 504865);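 note: rhodamine fluorescence freed from ubiquitin-rhodamine substrate followed over time; top concentration of the series differs between compounds; nearly all actives have a fitted effect of over 35% in size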
Method in brief: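 USP1/UAF1 complex at 1 nM preincubated 15 min at room temperature with compound, then Ub-Rho substrate added at 150 nM final. Fluorescence (480/540 nm) read kinetically in 50 mM HEPES pH 7.8, 0.5 mM EDTA, 1 mM TCEP, 0.1 mg/ml BSA, 0.01% Tween-20.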

[10] = target: DNA dC->dU-editing enzyme APOBEC-3G (Homo sapiens) (UniProt Q9HC16); assay: qHTS for inhibitors of Vif-A3G interactions: Validation (AID 588379)
Method in brief: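 Yellow fluorescence (Ex 488, Em 500-530) of Vif-coexpressing HeLa A3G-eYFP cells, scanned by Acumen cytometer, reports blocked A3G degradation. Cells plated at 700/well overnight at 37 deg C before compound addition, then a further overnight compound incubation at 37 deg C.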

[11] = target: Luciferin 4-monooxygenase (Photinus pyralis) (UniProt P08659); assay: Biochemical firefly luciferase enzyme assay for NPC (AID 624030);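 note: purified P. pyralis luciferase at 10 nM with luciferin and ATP substrate; nearly all actives have a fitted effect of over 70% in size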
Method in brief: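 Counter-screen for direct inhibition of the luciferase enzyme by approved-drug library compounds, run at 10 nM enzyme in 50 mM Tris acetate (final). Luminescence was read within 5 min of enzyme-buffer addition and normalized to PTC124 versus DMSO (0%).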

[12] = S16 Schwann cell viability assay (CellTiter-Glo assay) (AID 624031);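 note: native untransfected S16 rat Schwann cells; cellular ATP luminescence as a viability measure; nearly all actives have a fitted effect of over 70% in size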
Method in brief: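 Cells were seeded at 500-750 per well in phenol red-free DMEM with 10% FBS and left overnight. Compounds or DMSO were pinned in, incubation ran 24 h at 37 °C/5% CO2, then CellTiter-Glo reagent was added and luminescence measured.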

[13] = S16 Schwann cell PMP22 intronic element firefly luciferase assay (AID 624032); note: nearly all actives have a fitted effect of over 30% in size
Method in brief: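 Rat S16 Schwann cells stably carrying a PMP22 intronic element-driven Fluc reporter were seeded overnight, then exposed to compounds for 24 h at 37 °C. Luminescence was normalized to PTC124 (positive control) and DMSO (0% activity).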

[14] = P-glycoprotein substrates identified in KB-3-1 adenocarcinoma cell line, qHTS therapeutic library screen (AID 1346986); note: nearly all actives have a fitted effect of over 60% in size
Method in brief: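 72 h cell-killing screen, 500 cells/well, CellTiter-Glo luminescence. Paired lines KB-3-1/KB-8-5-11; P-gp dependence checked by tariquidar co-treatment and HEK-293 MDR-19 versus empty-vector cells.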

[15] = P-glycoprotein substrates identified in KB-8-5-11 adenocarcinoma cell line, qHTS therapeutic library screen (AID 1346987); note: nearly all actives have a fitted effect of over 65% in size
Method in brief: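 Compounds are pinned in dose-response onto KB-8-5-11 cells (500 cells/well, colchicine-free medium) and left 72 h at 37 degree C. CellTiter-Glo luminescence then yields AC50 values.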

[16] = Primary qHTS for inhibitors of SARS-S pseudo-typed particle cell entry (AID 1479145; calls by dose curve; note: nearly all actives have a fitted effect of over 45% in size)
[17] = Primary qHTS for Huh7 cytotoxicity: counterscreen for inhibitors of MERS-S pseudotyped particle cell entry (AID 1479147; calls by dose curve); conditions: outcome: dose series up to 57.1 µM unless noted
[18] = Primary qHTS for inhibitors of MERS-S pseudo-typed particle cell entry (AID 1479149; calls by dose curve; note: nearly all actives have a fitted effect of over 60% in size)
[19] = Cytotoxicity counterscreen for inhibitors of SARS-CoV-2 cell entry (AID 1645845; calls by dose curve; note: nearly all actives have a fitted effect of over 50% in size)
Method in brief: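 After a 15 min room-temperature ATPLite 1step step, luminescence reflected ATP remaining in HEK293-ACE2 cells exposed to compound for 1 h plus 48 h at 37 C, with percent activity set by cell and no-cell controls.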

[20] = Primary qHTS to identify inhibitors of SARS-CoV-2 cell entry (AID 1645846; calls by dose curve; note: nearly all actives have a fitted effect of over 45% in size); conditions: activity change, negative = inhibition: at 57.1 µM (top of the series) unless noted
Method in brief: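 HEK293 cells stably expressing human ACE2, pre-treated 1 h with compound, then infected with MLV particles pseudotyped with Wuhan-Hu-1 spike (C-terminal 19-aa truncation). Luciferase luminescence after 48 h at 37 °C, normalised to spike PP and bald PP.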

[21] = Primary qHTS for inhibitors of nuclear receptor binding SET domain protein 2 (NSD2) in an isogenic RCH-ACV NSD2 p.E1099K mutant (9B) (AID 1645876); note: nearly all actives have a fitted effect of over 70% in size
[22] = Primary qHTS for inhibitors of nuclear receptor binding SET domain protein 2 (NSD2) in an RCH-ACV wild type WT cells (2C) (AID 1645877); note: nearly all actives have a fitted effect of over 70% in size
[23] = target: Glutathione peroxidase 1 (Homo sapiens) (UniProt P07203); assay: Primary qHTS Assay for Inhibitors of Recombinant Selenoprotein Glutathione Peroxidase 1 (GPX1) (AID 1845191); note: nearly all actives have a fitted effect of over 65% in size
Method in brief: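 GPX1 10 nM, GR 100 nM, GSH 1 mM, NADPH 0.5 mM, CHP 0.5 mM (final). 30-min cpd preincubation, RT. Ex340/Em450 read t=0, t=15 min.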

[24] = target: Phospholipid hydroperoxide glutathione peroxidase GPX4 (Homo sapiens) (UniProt P36969); assay: Primary qHTS Assay for Inhibitors of Recombinant Selenoprotein Glutathione Peroxidase 4 (GPX4) (AID 1845192); note: nearly all actives have a fitted effect of over 65% in size
Method in brief: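 qHTS, GR-coupled: GPX4 200 nM + cpd 30 min RT → GSH 1 mM, NADPH 0.5 mM, GR 100 nM → CHP 0.5 mM start; fluor 340/450 at t0 and t15 min; no-enzyme wells as control.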

[25] = system: 3D7; assay: qHTS profiling for inhibitors of Plasmodium falciparum proliferation (AID 504749); note: nearly all actives have a fitted effect of over 60% in size; note: potency is the fitted concentration of half-maximal effect; conditions: P. falciparum in erythrocytes, SYBR Green DNA, 72 h; series mostly up to 28.7 µM
Method in brief: (§1)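 Quantitative HTS: compounds pinned into medium, infected erythrocytes added (0.3% parasitemia, 2.5% hematocrit), 72 h culture at 37 C under 5% CO2. Saponin/Triton lysis with SYBR Green I, overnight RT, then fluorescence read.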

[26] = system: 7G8; assay: as above; conditions: P. falciparum in erythrocytes, SYBR Green DNA, 72 h; series mostly up to 28.7 µM
Method in brief: as §1

[27] = system: AS120; assay: as above; conditions: P. falciparum in erythrocytes, SYBR Green DNA, 72 h; series mostly up to 28.7 µM
Method in brief: as §1

[28] = system: C2A; assay: as above; conditions: P. falciparum in erythrocytes, SYBR Green DNA, 72 h; series mostly up to 28.7 µM
Method in brief: as §1

[29] = system: CP191; assay: as above; conditions: P. falciparum in erythrocytes, SYBR Green DNA, 72 h; series mostly up to 28.7 µM
Method in brief: as §1

[30] = system: CP192; assay: as above; conditions: P. falciparum in erythrocytes, SYBR Green DNA, 72 h; series mostly up to 28.7 µM
Method in brief: as §1

[31] = system: CP237; assay: as above; conditions: P. falciparum in erythrocytes, SYBR Green DNA, 72 h; series mostly up to 28.7 µM
Method in brief: as §1

[32] = system: CP256; assay: as above; conditions: P. falciparum in erythrocytes, SYBR Green DNA, 72 h; series mostly up to 28.7 µM
Method in brief: as §1

[33] = system: CP262; assay: as above; conditions: P. falciparum in erythrocytes, SYBR Green DNA, 72 h; series mostly up to 28.7 µM
Method in brief: as §1

[34] = system: CP269; assay: as above; conditions: P. falciparum in erythrocytes, SYBR Green DNA, 72 h; series mostly up to 28.7 µM
Method in brief: as §1

[35] = system: CP297; assay: as above; conditions: P. falciparum in erythrocytes, SYBR Green DNA, 72 h; series mostly up to 28.7 µM
Method in brief: as §1

[36] = system: CP315; assay: as above; conditions: P. falciparum in erythrocytes, SYBR Green DNA, 72 h; series mostly up to 28.7 µM
Method in brief: as §1

[37] = system: Dd2; assay: as above; conditions: P. falciparum in erythrocytes, SYBR Green DNA, 72 h; series mostly up to 28.7 µM
Method in brief: as §1

[38] = system: GB4; assay: as above; conditions: P. falciparum in erythrocytes, SYBR Green DNA, 72 h; series mostly up to 28.7 µM
Method in brief: as §1

[39] = system: ICS; assay: as above; conditions: P. falciparum in erythrocytes, SYBR Green DNA, 72 h; series mostly up to 28.7 µM
Method in brief: as §1

[40] = system: JCK; assay: as above; conditions: P. falciparum in erythrocytes, SYBR Green DNA, 72 h; series mostly up to 28.7 µM
Method in brief: as §1

[41] = system: PC49; assay: as above; conditions: P. falciparum in erythrocytes, SYBR Green DNA, 72 h; series mostly up to 28.7 µM
Method in brief: as §1

[42] = system: TAB113; assay: as above; conditions: P. falciparum in erythrocytes, SYBR Green DNA, 72 h; series mostly up to 28.7 µM
Method in brief: as §1

[43] = system: TAB165; assay: as above; conditions: P. falciparum in erythrocytes, SYBR Green DNA, 72 h; series mostly up to 28.7 µM
Method in brief: as §1

[44] = system: W2; assay: as above; conditions: P. falciparum in erythrocytes, SYBR Green DNA, 72 h; series mostly up to 28.7 µM
Method in brief: as §1

Chain of Cytochrome P450 3A4 (Homo sapiens) (P08684 whole entry, looked up): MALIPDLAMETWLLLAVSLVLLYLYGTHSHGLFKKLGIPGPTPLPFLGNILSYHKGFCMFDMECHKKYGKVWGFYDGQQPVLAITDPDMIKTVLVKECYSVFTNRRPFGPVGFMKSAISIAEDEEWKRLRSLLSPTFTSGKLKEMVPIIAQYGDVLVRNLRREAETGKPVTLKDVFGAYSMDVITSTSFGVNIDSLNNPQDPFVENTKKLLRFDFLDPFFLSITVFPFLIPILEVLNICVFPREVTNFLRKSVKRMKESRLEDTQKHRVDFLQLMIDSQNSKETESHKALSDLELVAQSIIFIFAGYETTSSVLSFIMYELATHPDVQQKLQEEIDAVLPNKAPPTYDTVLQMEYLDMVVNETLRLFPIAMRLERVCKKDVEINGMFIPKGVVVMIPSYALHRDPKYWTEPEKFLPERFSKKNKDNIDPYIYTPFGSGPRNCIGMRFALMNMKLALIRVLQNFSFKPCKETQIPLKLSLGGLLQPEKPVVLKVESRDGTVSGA
Chain of ATP-dependent 6-phosphofructokinase (Trypanosoma brucei brucei) (O15648 whole entry, looked up): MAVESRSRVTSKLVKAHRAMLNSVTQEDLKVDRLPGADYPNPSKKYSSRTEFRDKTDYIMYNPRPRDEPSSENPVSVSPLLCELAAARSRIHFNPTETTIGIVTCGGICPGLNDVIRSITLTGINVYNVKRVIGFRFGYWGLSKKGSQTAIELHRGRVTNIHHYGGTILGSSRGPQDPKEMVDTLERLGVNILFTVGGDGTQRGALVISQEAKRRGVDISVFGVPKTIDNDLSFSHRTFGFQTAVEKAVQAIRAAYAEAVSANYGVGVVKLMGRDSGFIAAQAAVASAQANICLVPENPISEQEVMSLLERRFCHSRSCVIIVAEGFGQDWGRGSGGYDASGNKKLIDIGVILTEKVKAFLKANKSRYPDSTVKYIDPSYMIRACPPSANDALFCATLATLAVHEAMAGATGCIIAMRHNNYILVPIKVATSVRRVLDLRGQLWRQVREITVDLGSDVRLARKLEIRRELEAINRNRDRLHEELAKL
Chain of DNA dC->dU-editing enzyme APOBEC-3G (Homo sapiens) (Q9HC16 whole entry, looked up): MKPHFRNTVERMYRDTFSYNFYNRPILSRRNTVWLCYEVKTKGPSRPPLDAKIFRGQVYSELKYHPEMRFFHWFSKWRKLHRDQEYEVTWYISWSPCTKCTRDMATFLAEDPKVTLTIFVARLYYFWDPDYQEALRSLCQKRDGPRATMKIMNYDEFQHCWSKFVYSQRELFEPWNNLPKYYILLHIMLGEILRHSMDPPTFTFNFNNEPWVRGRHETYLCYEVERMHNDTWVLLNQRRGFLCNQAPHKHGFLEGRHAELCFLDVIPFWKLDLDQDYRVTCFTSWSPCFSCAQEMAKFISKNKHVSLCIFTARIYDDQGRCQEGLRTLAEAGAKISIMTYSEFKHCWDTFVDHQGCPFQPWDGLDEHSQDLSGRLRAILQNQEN
Chain of Luciferin 4-monooxygenase (Photinus pyralis) (P08659 whole entry, looked up): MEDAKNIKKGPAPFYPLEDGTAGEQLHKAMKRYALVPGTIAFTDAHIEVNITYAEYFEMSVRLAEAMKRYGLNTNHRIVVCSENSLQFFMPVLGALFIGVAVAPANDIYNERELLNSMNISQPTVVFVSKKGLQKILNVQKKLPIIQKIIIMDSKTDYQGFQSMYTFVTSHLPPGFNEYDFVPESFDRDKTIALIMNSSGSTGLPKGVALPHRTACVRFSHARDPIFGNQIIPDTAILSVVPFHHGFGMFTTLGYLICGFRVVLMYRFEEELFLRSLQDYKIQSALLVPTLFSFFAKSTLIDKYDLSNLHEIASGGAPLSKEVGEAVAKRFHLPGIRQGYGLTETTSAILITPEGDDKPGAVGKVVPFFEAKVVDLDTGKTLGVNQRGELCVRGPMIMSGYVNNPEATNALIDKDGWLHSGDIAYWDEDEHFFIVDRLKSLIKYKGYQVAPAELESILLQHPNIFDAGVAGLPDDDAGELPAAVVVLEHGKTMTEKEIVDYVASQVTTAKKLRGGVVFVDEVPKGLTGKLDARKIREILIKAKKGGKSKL
Chain of Phospholipid hydroperoxide glutathione peroxidase GPX4 (Homo sapiens) (P36969 whole entry, looked up): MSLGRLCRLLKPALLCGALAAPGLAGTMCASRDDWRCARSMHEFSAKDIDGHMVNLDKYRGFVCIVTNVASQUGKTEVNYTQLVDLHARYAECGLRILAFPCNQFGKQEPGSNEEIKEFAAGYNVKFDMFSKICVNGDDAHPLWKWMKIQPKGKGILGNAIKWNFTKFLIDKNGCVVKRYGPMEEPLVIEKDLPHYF
Chain of Ubiquitin carboxyl-terminal hydrolase 1 (Homo sapiens) (O94782 whole entry, looked up): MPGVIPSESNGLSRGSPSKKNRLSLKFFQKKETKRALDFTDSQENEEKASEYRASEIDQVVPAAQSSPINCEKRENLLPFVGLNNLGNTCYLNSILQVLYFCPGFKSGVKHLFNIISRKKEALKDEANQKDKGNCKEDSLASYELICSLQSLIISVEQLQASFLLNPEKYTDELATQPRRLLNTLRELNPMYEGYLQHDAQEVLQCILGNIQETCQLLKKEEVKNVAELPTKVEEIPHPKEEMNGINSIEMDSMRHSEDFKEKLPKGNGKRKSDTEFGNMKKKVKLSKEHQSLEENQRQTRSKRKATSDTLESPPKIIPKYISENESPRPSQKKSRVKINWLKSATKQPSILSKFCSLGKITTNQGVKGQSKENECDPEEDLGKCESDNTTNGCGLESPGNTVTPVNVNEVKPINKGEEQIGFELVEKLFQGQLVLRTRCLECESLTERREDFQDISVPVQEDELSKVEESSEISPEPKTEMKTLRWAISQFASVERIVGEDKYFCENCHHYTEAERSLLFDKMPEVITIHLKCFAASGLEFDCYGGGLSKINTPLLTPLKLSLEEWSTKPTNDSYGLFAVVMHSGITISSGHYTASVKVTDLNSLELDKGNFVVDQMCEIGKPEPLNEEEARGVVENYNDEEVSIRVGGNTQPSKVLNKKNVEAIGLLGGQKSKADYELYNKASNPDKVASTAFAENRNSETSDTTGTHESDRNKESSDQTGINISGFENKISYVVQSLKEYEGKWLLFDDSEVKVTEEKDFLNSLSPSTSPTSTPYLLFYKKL
Chain of Glucocorticoid receptor (Homo sapiens) (P04150 whole entry, looked up, the tested form may be a part): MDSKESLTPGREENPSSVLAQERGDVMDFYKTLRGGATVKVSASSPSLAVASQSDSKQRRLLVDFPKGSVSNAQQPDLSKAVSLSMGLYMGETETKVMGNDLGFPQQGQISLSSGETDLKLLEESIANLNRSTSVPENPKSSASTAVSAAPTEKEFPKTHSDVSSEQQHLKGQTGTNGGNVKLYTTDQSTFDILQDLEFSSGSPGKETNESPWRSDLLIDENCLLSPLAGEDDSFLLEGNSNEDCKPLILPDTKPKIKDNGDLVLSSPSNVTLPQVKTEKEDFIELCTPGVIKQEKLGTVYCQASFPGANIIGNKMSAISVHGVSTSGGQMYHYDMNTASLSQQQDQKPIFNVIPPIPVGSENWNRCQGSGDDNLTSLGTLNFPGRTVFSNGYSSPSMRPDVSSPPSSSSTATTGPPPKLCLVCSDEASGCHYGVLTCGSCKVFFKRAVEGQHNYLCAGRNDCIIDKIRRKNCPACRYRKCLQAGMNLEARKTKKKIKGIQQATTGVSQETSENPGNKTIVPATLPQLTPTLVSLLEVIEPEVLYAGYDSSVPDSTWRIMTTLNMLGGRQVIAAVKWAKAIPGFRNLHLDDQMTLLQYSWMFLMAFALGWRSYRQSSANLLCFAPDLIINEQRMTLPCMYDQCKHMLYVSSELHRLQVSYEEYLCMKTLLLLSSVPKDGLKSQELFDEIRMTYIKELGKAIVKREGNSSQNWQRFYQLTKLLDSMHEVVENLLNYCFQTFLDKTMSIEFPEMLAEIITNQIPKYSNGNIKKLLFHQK
Chain of Cytochrome P450 2C9 (Homo sapiens) (P11712 whole entry, looked up): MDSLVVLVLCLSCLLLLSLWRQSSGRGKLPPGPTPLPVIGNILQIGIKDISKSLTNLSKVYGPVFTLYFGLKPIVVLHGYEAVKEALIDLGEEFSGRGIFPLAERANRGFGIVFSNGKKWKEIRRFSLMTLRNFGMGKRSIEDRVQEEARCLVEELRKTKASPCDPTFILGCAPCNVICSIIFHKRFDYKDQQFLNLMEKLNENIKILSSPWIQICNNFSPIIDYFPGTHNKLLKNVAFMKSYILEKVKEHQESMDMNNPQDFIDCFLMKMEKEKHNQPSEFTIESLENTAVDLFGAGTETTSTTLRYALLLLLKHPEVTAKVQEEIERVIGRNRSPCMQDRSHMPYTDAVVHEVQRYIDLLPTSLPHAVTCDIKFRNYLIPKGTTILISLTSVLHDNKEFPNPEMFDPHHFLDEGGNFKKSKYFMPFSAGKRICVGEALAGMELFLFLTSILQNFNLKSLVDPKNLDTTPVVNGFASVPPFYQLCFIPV
Chain of Glutathione peroxidase 1 (Homo sapiens) (P07203 whole entry, looked up): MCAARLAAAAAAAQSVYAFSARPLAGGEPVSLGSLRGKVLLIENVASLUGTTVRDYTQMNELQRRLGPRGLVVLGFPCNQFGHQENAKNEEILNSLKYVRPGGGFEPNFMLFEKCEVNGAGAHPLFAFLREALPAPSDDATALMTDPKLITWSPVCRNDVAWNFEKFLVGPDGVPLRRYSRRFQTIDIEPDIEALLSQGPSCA
Chain of Cytochrome P450 1A2 (Homo sapiens) (P05177 whole entry, looked up): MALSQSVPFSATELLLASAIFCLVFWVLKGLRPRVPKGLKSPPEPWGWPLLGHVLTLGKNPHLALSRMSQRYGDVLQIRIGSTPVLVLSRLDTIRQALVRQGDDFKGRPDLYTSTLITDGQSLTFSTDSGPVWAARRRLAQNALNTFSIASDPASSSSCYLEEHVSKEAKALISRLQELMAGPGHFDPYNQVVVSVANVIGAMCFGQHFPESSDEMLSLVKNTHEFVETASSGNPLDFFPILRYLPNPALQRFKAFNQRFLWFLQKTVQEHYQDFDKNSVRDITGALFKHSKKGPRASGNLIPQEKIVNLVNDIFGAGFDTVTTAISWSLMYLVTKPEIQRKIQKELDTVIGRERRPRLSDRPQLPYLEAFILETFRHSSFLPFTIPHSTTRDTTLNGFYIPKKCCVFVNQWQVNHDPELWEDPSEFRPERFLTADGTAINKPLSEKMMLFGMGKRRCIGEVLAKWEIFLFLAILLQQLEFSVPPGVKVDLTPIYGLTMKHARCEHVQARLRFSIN

Cc1cccc([C@H](C)c2cnc[nH]2)c1C
Potency [1]: 0.158 µM (active) | Potency [2]: > 46 µM | outcome [3]: inactive | Potency [4]: 0.199 µM (active) | Potency [5]: 0.158 µM (active) | Potency [6]: inactive | Potency [7]: 5.01 µM (active) | Potency [8]: inactive | Potency [9]: inactive | Potency [10]: inactive | Potency [11]: inactive | Potency [12]: inactive | Potency [13]: inactive | Potency [14]: inactive | Potency [15]: inactive | Potency [16]: inactive | outcome [17]: inactive | Potency [18]: inactive | Potency [19]: inactive | Potency [20]: inactive | Potency [21]: inactive | Potency [22]: inactive | Potency [23]: inactive | Potency [24]: inactive | Potency [25]: inactive | Potency [26]: 7.94 µM (active) | Potency [27]: inactive | Potency [28]: inactive | Potency [29]: 7.08 µM (active) | Potency [30]: inactive | Potency [31]: 11.2 µM (active) | Potency [32]: 7.08 µM (active) | Potency [33]: inactive | Potency [34]: inactive | Potency [35]: 10.7 µM (active) | Potency [36]: inactive | Potency [37]: 11.2 µM (active) | Potency [38]: 8.49 µM (active) | Potency [39]: 12.6 µM (active) | Potency [40]: inactive | Potency [41]: inactive | Potency [42]: inactive | Potency [43]: 4.47 µM (active) | Potency [44]: 10.7 µM (active)
